# Experimental data published in PubChem BioAssay (EPA / NIEHS).
# A structure can be active in one record and inactive in another. The source made the active and inactive calls. How the source made its calls: active means hit-call score of the fitted dose curve at least 0.9, where 1 is the maximum; inactive means score below 0.9.
# Assay: BSK_3C_VCAM1: BioMAP Diversity Plus: 3C Assay for Vascular cell adhesion molecule 1 (VCAM1) Biomarker Activity (AID 2282999)
# Details: BioMAP 3C HUVEC, VCAM1 ELISA, cytokine-stimulated; actives raise or lower the signal
# Procedure: BSK_3C is a cell-based, multiplexed-readout assay that uses umbilical vein endothelium, a human vascular primary cell, with measurements taken at 24 hours after chemical dosing in a 96-well plate.BSK_3C_VCAM1 is an assay component measured in the BSK_3C assay. It measures VCAM-1 antibody related to regulation of gene expression using ELISA technology.Data from the assay component BSK_3C_VCAM1 was analyzed into 1 assay endpoint. This assay endpoint, BSK_3C_VCAM1, was analyzed with bidirectional fitting relative to DMSO as the negative control and baseline of activity. Using a type of binding reporter, gain or loss-of-signal activity can be used to understand changes in the signaling as they relate to the gene VCAM1. Furthermore, this assay endpoint can be referred to as a primary readout, because this assay has produced multiple assay endpoints where this one serves a signaling function. To generalize the intended target to other relatable targets, this assay endpoint is annotated to the cell adhesion molecules intended target family, where the subfamily is Immunoglobulin CAM.
# The levels of cell surface (or secreted, indicated by the prefix "s") biomarker endpoints were measured by ELISA. Overt cytotoxicity to cells in confluent adherent cultures (all systems other than the BT system) was assessed by measuring total protein levels using sulforhodamine B (SRB) staining in parallel cultures at the time of biomarker measurements, indicated as SRB endpoints. For proliferation assays for adherent cell types, individual cell types are cultured at sub-confluence and relative cell numbers quantified by SRB staining at time points optimized for each system (48 h: 3C and CASM3C systems; 72 h: BT and HDF3CGF systems; 96 h: SAg system). SRB was performed by staining cells with 0.1% SRB after fixation with 10% TCA and reading wells at 560 nm.Viability and proliferation of PBMC (T cells) was quantified by Alamar Blue reduction for the SAg and BT systems. For PBMC viability (referred to as PBMC Cytotoxicity within the assay endpoint names), cells were plated (75,000/well in a 96-well plate) and then chemical samples added for 1 h before addition of activators, SEB and TSST-1 (20 ng/mL final concentration each). Cells were incubated for 90 h. Then, Alamar Blue (20 uL/well) (Invitrogen, Cat DAL1100) was added for 6 h, and the plates were read with a fluorescence microplate reader at 546/580 nm (excitation/emission). For PBMC proliferation, cells were plated and activated as above but incubated for only 16 h prior to addition of Alamar Blue. Plates were read after 6 h.
Compound,outcome,AC50
CCNS(=O)(=O)C(F)(F)C(F)(F)C(F)(F)C(F)(F)C(F)(F)C(F)(F)C(F)(F)C(F)(F)F,inactive,14.8 µM (active)
Nc1cc(Cl)cc(C(=O)O)c1Cl,inactive,–
Cc1ccc([N+](=O)[O-])cc1,inactive,–
COP(=S)(OC)SCN1C(=O)c2ccccc2C1=O,inactive,–
COC(=O)c1ccccc1N,inactive,–
Clc1ccccc1Cl,inactive,–
CCCCCOC(=O)c1ccccc1C(=O)OCCCCC,–,20 µM (active)
Cc1ccc(N)cc1,inactive,–
CCCCCCCCOC(=O)c1ccc(C(=O)OCCCCCCCC)c(C(=O)OCCCCCCCC)c1,inactive,–
Cc1cc(N=Nc2ccccc2C)ccc1N,inactive,–
OCCCl,inactive,–
Oc1ccccc1Cl,inactive,–
Clc1ccc(Cl)c(Cl)c1,inactive,–
CC(C)N(Cc1ccccc1)C(=O)C(C)(C)C,inactive,–
Nc1ccc(Oc2ccc(N)cc2)cc1,inactive,–
CCCCC(CC)COC(=O)c1ccc(C(=O)OCC(CC)CCCC)c(C(=O)OCC(CC)CCCC)c1 (stereo not given),inactive,–
CN(C)[C@@H]1C(=O)C(C(N)=O)=C(O)[C@@]2(O)C(=O)C3=C(O)c4c(O)cccc4[C@@](C)(O)[C@H]3C[C@@H]12,inactive,–
N#CC(Br)Br,inactive,–
Cn1cc(-c2ccccc2)c(=O)c(-c2cccc(C(F)(F)F)c2)c1,inactive,–
CCN(CC)CCO,inactive,–

Compound,outcome,AC50
c1ccc(C2CO2)cc1 (stereo not given),inactive,–
Cc1cccc(N)c1N,–,16 µM (active)
CC(C)(O)c1cnn2c(-c3ccc(F)c(-c4c(F)cccc4C#N)c3)cnc2n1,–,35.3 µM (active)
O=[N+]([O-])c1ccc(Oc2ccc(Cl)cc2Cl)cc1,inactive,–
Clc1ccc(C(c2ccc(Cl)cc2)C(Cl)(Cl)Cl)cc1,–,27.5 µM (active)
Nc1ccc(Cl)cc1N,–,4.34 µM (active)
[O-][Cl+]O,inactive,–
CN(C)c1ccc(C(=O)c2ccc(N(C)C)cc2)cc1,inactive,–
CC(C)(OOC(C)(C)c1ccccc1)c1ccccc1,–,27.7 µM (active)
C[N+](C)(C)CC1CO1 (stereo not given),inactive,–
O=C(Nc1ccccc1)c1ccccc1I,inactive,–
CC(C)COC(=O)c1ccccc1C(=O)OCC(C)C,–,26.8 µM (active)
C1=Cc2cccc3cccc1c23,inactive,–
N#CC(Br)(Br)C(N)=O,inactive,–
COc1cc(C=O)cc2c1[C@H](COC(N)=O)[C@]1(OC(C)=O)ON2C[C@H]2[C@@H]1N2C(C)=O,–,22.1 µM (active)
CCC12COCN1COC2,inactive,–
CC(C)(C)OOC(C)(C)CCC(C)(C)OOC(C)(C)C,inactive,–
Nc1ccc(N=Nc2ccccc2)cc1,inactive,–
CCOc1cccc(C2(N3CCN(c4ccccc4)CC3)CCC(C)CC2)c1 (stereo not given),inactive,–
